Source: PubChem BioAssay
Compounds with a hit are over-represented: about 3.2% of the library has one in this group of screens.
Marburg entry inh – qHTS for inhibitors of binding or entry into cells for Marburg Virus. Marburg virus pseudotyped entry inhibition, cell reporter. Potency, µM (top dose mostly 37.8 µM), for the others: at the top dose activity change, negative = inhibition, most hits filed as inhibitors. hit rate 1.8% among 300,000; calls by dose curve; tested in HEK293 cells
Lassa entry inh – qHTS for Inhibitors of binding or entry into cells for Lassa Virus; Lassa virus pseudotype entry inhibition, cell reporter; Potency, µM (highest dose often 37.9 µM), inactives show at the highest dose activity change, negative = inhibition, usual class: inhibitors; hit rate 1.2% among 300,000; AID 540256, 2011; calls by dose curve; tested in HEK293 cells; also: nearly all actives have a fitted effect of over 50% in size
VACV Venus inh – qHTS for Stage-Specific Inhibitors of Vaccinia Orthopoxvirus: Venus Reporter Primary qHTS. Potency, µM (titrated, usually from 36.5 µM), for the others: at the top dose activity change, negative = inhibition, hits mostly inhibitors. AID 720580, 2013. Vaccinia virus Venus reporter expression, fluorescence. hit rate 0.46% among 330,000; calls by dose curve; tested in A549 cells; also: nearly all actives have a fitted effect of over 30% in size
FMDV inh – High Throughput Screening for Foot and Mouth Disease Virus Antivirals; FMDV antiviral cell-based qHTS; AID 1159524, 2015; hit rate 1.2% among 410,000; Potency, µM (titrated, usually from 57.9 µM), inactives show at the top dose activity change, negative = inhibition, usual class: inhibitors; calls by dose curve; tested in HEK293T cells; also: read-out not given here; nearly all actives have a fitted effect of over 45% in size
VACV mCherry inh – qHTS for Stage-Specific Inhibitors of Vaccinia Orthopoxvirus: mCherry Reporter Primary qHTS; Vaccinia virus mCherry reporter infection, fluorescence; Potency, µM (top dose mostly 36.5 µM), for inactives: at the top dose activity change, negative = inhibition, actives largely listed as inhibitors; hit rate 0.63% among 310,000; AID 720579, 2013; calls by dose curve; tested in A549 cells; also: nearly all actives have a fitted effect of over 35% in size
Starred values were filed as active, the others as inactive; i = inactive; ? = inconclusive; · = no result given; ! = repeats disagree; [ ] = dose if it differs, or a comment. % is scaled to controls: 0 for no effect and ±100 for the full control effect; potency is read from the fitted curve at half-maximal effect.

SMILES | Marburg entry inh | Lassa entry inh | VACV Venus inh | FMDV inh | VACV mCherry inh
Nc1ccc(O)cc1C(=O)OCC(=O)c1ccc(C2CCCCC2)cc1 | ? | ? | -23.0% | ? | ?
Cc1nc2cc(-c3ccccc3)sc2c(=O)n1N | ? | ? | -5.3% | 7.08µM* | -15.7%
C=CCCCC=C(C)[C@H](OCc1ccc(OC)cc1)[C@H](CCC=C(C)C(N)=O)OC | 10.3%[14.2 µM] | · | · | · | ·
C[C@@H]1CN(Cc2ccc3c(c2)CN(Cc2cn[nH]c2-c2ccccc2)CCO3)C[C@H](C)O1 | · | · | -4.7% | -7.9% | -13.7%
COc1ccc2ncn(-c3cc(OC(C)c4ccccc4Cl)c(C(N)=O)s3)c2c1 (stereo not given) | · | 0.0996µM* | · | · | ·
N#C/C(=C1\C(=O)Nc2c(Cl)cc(Cl)cc21)c1nnc2n1CCCCC2 | -19.1%[46.1 µM] | 12.2% | -0.4% | 8.2% | -11.7%
CCOC(=O)c1c(/N=C/N(C)C)sc(/C=N/Nc2ccccc2)c1-c1ccccc1 | 18.3µM* | -4.1% | · | -19.2% | ·
CCOC(=O)COc1ccc(Br)cc1/C=C1\SC(N)=NC1=O | · | · | · | -18.9% | ·
CC(=O)N1CCc2cc(NC(=O)c3ccc(C)cc3)ccc21 | ? | 16.4µM* | · | 0.0% | ·
CN(c1ccccc1)S(=O)(=O)c1cccc(C(=O)Nc2ccc3c(c2)CCC3)c1 | 15.8% | 16.4µM* | -20.9% | -16.1% | -13.6%
COc1ccc(/C(C)=N/OCC(=O)N=Nc2c(O)[nH]c3ccc(Br)cc23)cc1 | ? | -2.2% | 0.5% | 39.8µM* | -10.5%
C[C@H](NC(=O)c1nc[nH]c1C(=O)NCc1ccc(CNC(=O)OC(C)(C)C)cc1)c1ccccc1 | · | · | ? | 31.6µM* | ?
Cc1c(C(=O)N(C)Cc2cccc3ncccc23)cnn1-c1nccc(-c2ccccc2F)n1 | · | · | -14.0% | -9.6% | i
Cc1cc(C)nc(NC(=NCCc2c[nH]c3ccccc23)NC(=O)c2ccco2)n1 | 11.2µM* | ? | ? | ? | ?
Nc1cc2c3c(cccc3c1)C(=O)N(CCN1CCCC1)C2=O | 6.31µM* | ? | ? | 0.0% | ?
CCn1nc(C(=O)OCC(=O)N(CCC#N)c2ccccc2)c2ccccc2c1=O | 12.1% | 0.9% | -5.9% | -23.7% | -10.5%
COc1ccc2cc(-c3ccccc3)c(=O)oc2c1 | ? | 4.47µM* | -25.2% | -19.7% | i
COc1cccc(/C=N/NC(=O)c2ccncc2)c1OC(=O)c1ccc(Br)cc1 | ? | ? | -28.8% | -15.4% | 4.47µM*
CCOC(=O)C1CCCN(C(=O)c2ccc3c(c2)sc2nc(-c4cccc(OC)c4)cn23)C1 (stereo not given) | · | 1.8%[46.1 µM] | -7.5% | 31.6µM* | -3.2%
CCOC(=O)c1[nH]c(C)c(C(=O)NC(CC)Cc2ccccc2)c1C (stereo not given) | -25.3%[46.1 µM] | -3.6%[46.1 µM] | -23.9% | -11.8% | -25.3%
COc1cc2c(NC3CCN(C)CC3)nc(N3CCCN(C)CC3)nc2cc1OCCCCCN(C)C | · | · | 12.6µM* | · | ?
COc1ccc2c(c1)OC(C)CN(CCNC(=O)c1cccc(N3CCNC3=O)c1)C2 (stereo not given) | · | · | -15.4% | 4.2% | -16.1%
CN(C)c1cc[n+](CC(=O)Nc2ccc(Oc3ccccc3)cc2)cc1 | 9.2µM* | ? | -26.0% | -17.1% | -9.0%
O=C(c1ccccc1)C(c1ccccc1)[n+]1csc2ccccc21 (stereo not given) | · | · | -10.0% | · | -17.5%
Cc1ccn2c(-c3csc(NCc4ccccc4)n3)c(C)nc2c1 | ? | ? | ? | 15.8µM* | ·
SMILES | Marburg entry inh | Lassa entry inh | VACV Venus inh | FMDV inh | VACV mCherry inh
CC(=O)c1ccc(OCc2cn(CC(=O)c3ccc(O)cc3)nn2)cc1C | · | -2.4%[46.1 µM] | · | · | ·
Fc1ccc(N2CCN(Cc3ccccn3)CC2)cc1 | 20.1%[46.1 µM] | 16.5%[46.1 µM] | -2.2% | -2.8% | i
CCC1(C2CCN(Cc3ccc(OC)cc3)CC2)NC(=O)N(CC2COc3ccccc3O2)C1=O (stereo not given) | · | · | -4.6% | -21.8% | -9.0%
Nc1ccccc1SCCS(=O)(=O)c1ccc(Cl)cc1 | · | · | · | 6.4% | ·
NCC(O)C1CCCCCCC1 (stereo not given) | 7.08µM*! | 2.6% | · | · | ·
Cc1ccc(Cl)cc1N1CCN(C(=O)C2CCN(S(=O)(=O)Cc3ccccc3)CC2)CC1 | -8.7%[46.1 µM] | -0.1%[46.1 µM] | 1.2% | ? | -10.8%
COc1cccc(/C=N/Nc2ncnc(N)c2[N+](=O)[O-])c1OC | ? | 8.2µM* | · | -40.3% | ·
COc1cccc2sc(N3CCN(C(=O)CCS(=O)(=O)c4ccc(F)cc4)CC3)nc12 | · | ? | -27.4% | 20µM* | -24.8%
CO[C@H]1[C@H](NC(=O)c2ccco2)c2ccccc2C12CCN(Cc1cccn1-c1ccccn1)CC2 | · | · | -3.8% | 0.6% | -16.2%
Cc1cccc(NC(=O)Cc2nc(-c3c[nH]c(C(=O)N4CCCC4)c3)cs2)c1 | ? | ? | -19.5% | 35.5µM* | -29.2%
Cc1ccc(S(=O)(=O)CCC(=O)N2CCN(c3nc4c(C)c(Cl)ccc4s3)CC2)cc1 | · | 16.4%[46.1 µM] | -15.9% | ? | -29.8%
Cc1cccc(N=N/C(=C\O)C(=O)c2ccc(Br)cc2)c1 | 7.94µM* | 5.62µM* | -5.0% | -13.3% | -24.2%
Cc1ccc(C(C#N)c2ccc3c(C(F)(F)F)cc(C(F)(F)F)nc3n2)cc1 (stereo not given) | -12.0% | ? | -23.7% | ? | ?
O=C(CSc1nc(CCC2CCCC2)nc2ccccc12)NCc1ccc2c(c1)OCO2 | 12.6µM* | ? | -22.5% | -3.5% | -4.6%
CN(c1ccccc1)c1ccc(/C=C(\C#N)c2nnc3n2CCCCC3)cc1[N+](=O)[O-] | ? | 7.08µM* | 12.1% | -8.3% | -6.0%
CC1CCCC(C)N1C(=O)COC(=O)COc1ccc(C#N)cc1 (stereo not given) | · | · | · | -21.4% | ·
COC(=O)CSc1nnc([C@H](Cc2ccccc2)NC(=O)OC(C)(C)C)o1 | -0.3% | 5.4% | -1.6% | -0.2% | ·
CC1CC2C(C(O)C[C@]3(C)C2CC[C@]3(O)C(=O)CO)[C@]2(C)C=CC(=O)C=C12 (stereo not given in full) | · | · | -7.5% | -7.6% | -15.9%
Cc1c(C(=O)NCC(C)(C)N2CCOCC2)cnn1-c1ncc2c(n1)-c1ccccc1CC2 | · | · | -5.2% | 0.5% | 0.0%
CCc1ccc(-c2nc(CN3CCCC(C(=O)NCCc4ccc(OC)c(OC)c4)C3)c(C)o2)cc1 (stereo not given) | ? | ? | · | 22.4µM* | ·
CC(=O)c1ccc(OC(C)C)c(CSC(=N)N)c1 | · | · | · | 0.0% | ·
CC(=O)c1c(O)c(C)c(O)c2c1OC1=Cc3c(c(C)nn3-c3ccccc3)C(=O)C12C (stereo not given) | · | · | -13.3% | ? | -22.3%
O=C(Nc1ccncc1)c1ccc2c(c1)OCCO2 | -24.6% | -17.9% | -25.4% | -20.1% | ·
COc1ccc(C2c3c(-c4ccccc4O)n[nH]c3C(=O)N2CCc2ccc(OC)c(OC)c2)cc1 (stereo not given) | ? | 5.01µM* | -29.6% | ? | ?
CCc1nc2ccc(C(=O)NCCCN3CCN(c4ccccc4F)CC3)cc2nc1CC | 10µM* | ? | -19.5% | 0.0% | -3.3%
Cc1ccc(NC(=O)N(Cc2cccs2)Cc2cc3cc4c(cc3[nH]c2=O)OCO4)cc1 | -25.1% | -4.1% | · | · | ·
CCCC(C(=O)NC1CCCC1)N(C(=O)Cn1nnc(-c2ccc(C)o2)n1)c1ccccc1F (stereo not given) | ? | -16.6%[46.1 µM] | 4.6% | 6.0% | -3.8%
